Source: PubChem BioAssay AID651692 (Broad Institute, 2012)
Measured potencies and affinities stand elsewhere. Active and inactive are the calls of the source.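 The calls were made as follows: active = fitted half-maximal concentration for loss of cell signal no higher than twice the top valid tested concentration; inconclusive = flat curve at 30 to 70% inhibition, or poor fit; inactive = flat within 30%, signal rise, or potency above limit.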

assay: cytotoxicity toward MDA-MB-231 breast cancer cells – cell-based, CellTiter-Glo luminescence, cherry-pick, cytotoxicity control for RAD54 inhibitor project, dose response (AID 651692); conditions: MDA-MB-231 viability, 24 h; series mostly up to 26 µM; activity change, negative = growth inhibition: at the top concentration;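 also: 0% = median of sample compound wells and -100% = staurosporine control wells; more negative values mean stronger loss of viable cell signal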

SMILES | activity change, negative = growth inhibition
COc1cc(OC)c2nc(C)c3c(c2c1)N(c1ccc(O)cc1)CC3 | 6.2% (inactive)
OCCN1CCN(c2ncnc3c2sc2nc(N4CCOCC4)c4c(c23)CCC4)CC1 | 2.58% (inactive)
COc1cccc(-c2cnc3c(NC(C)=O)cc(-c4cccc(C(=O)NCCN(C)C)c4)cn23)c1 | -22.6% (inactive)
Cc1c(O)c(CN(C)C)cc2c1oc(=O)c1ccccc12 | 7.59% (inactive)
CCOC(=O)c1cnc2c(C)c(Cl)ccc2c1NCCCN1CCOCC1 | 7.57% (inactive)
CCN(CC)CCNc1cccc2sc3ccccc3c(=O)c12 | -14.9% (inactive)
CN(C)CCNc1cc(-c2ccncc2)nc2ccccc12 | 13.6% (inactive)
CCOCCCNC(=S)Nc1ccc2nc(N3CCCC3)cc(C)c2c1 | -4.85% (inactive)
COc1ccc(C(=O)CN2CCN(CCN3C(=O)c4cccc5cccc(c45)C3=O)CC2)cc1 | 2.15% (inactive)
CCN(CC)Cc1cc2[nH]c3c4ccc(Cl)cc4ncc3c2cc1OC | 2.58% (inactive)
CCN(CC)CCNC(=S)Nc1ccc2nc(N3CCN(C)CC3)cc(C)c2c1 | -1.16% (inactive)
Clc1ccc2[nH]c3c(NCCCN4CCOCC4)ncnc3c2c1 | -0.34% (inactive)
CCN1CCN(c2nn3c(=O)c4ccccc4nc3c3ccccc23)CC1 | -13.4% (inactive)
CC(C)CSc1ncc(-c2cccc(C(F)(F)F)c2)cn1 | 9.42% (inactive)
COC(=O)c1c(NC(=O)c2ccc([N+](=O)[O-])o2)sc2c1CCN(C(C)C)C2 | 12.9% (inactive)
Cc1ccc2[nH]c(=O)c3cc(C(=O)NCCN4CCN(C)CC4)sc3c2c1 | -2.44% (inactive)
CCN1CCN(c2cc(C)c3cc(NC(=S)NCCN(C)C)ccc3n2)CC1 | 1.08% (inactive)
CN1CCc2[nH]c3ccc(C(=O)NN)cc3c2C1 | -1.61% (inactive)
CN(C)CCN(C(=O)CN1C(=O)c2ccccc2C1=O)c1nc2cc3c(cc2s1)OCO3 | 4.48% (inactive)
Cc1nc2ccccc2c2oc(C(=O)NCCN3CCN(C)CC3)cc12 | 5.38% (inactive)
